Assay [1] can be described thus: qHTS assay to identify small molecule agonists of the sonic hedgehog signaling (Shh) pathway (AID 1259368).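 Also: NIH/3T3-derived 3T3Gli1-Luc cells carrying a stable Gli1-driven firefly luciferase reporter; series mostly up to about 92 µM; nearly all actives have a fitted effect of over 15% in size.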 The essentials:
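Stable NIH/3T3 Gli1-Luc reporter clone; 24 hr cpd exposure after a 4 hr settling period; luminescence endpoint.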

Assay [2] in a line: qHTS assay to identify small molecule antagonists of the sonic hedgehog signaling (Shh) pathway (AID 1259369). Also: nearly all actives have a fitted effect of over 45% in size. Also: potency is read from the fitted curve at half-maximal effect. The gist of the method:
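Gli1 transcriptional reporter (firefly Luc) in NIH/3T3 background, conditioned-medium activated. 24hr exposure, luminescence endpoint.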

The target in assay [3] is Estrogen receptor beta (Homo sapiens) (UniProt Q92731). As to the kind of experiment: qHTS assay to identify small molecule agonists of the estrogen receptor beta (ER-beta) signaling pathway (AID 1259377; active = well fitted activation curve with a large enough effect in the signal ratio in the repeat runs, not every such curve was filed as active; the % refers to the signal ratio). The gist of the method: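 HEK293T ER-beta-UAS-bla; 2% charcoal-stripped FBS; cells pre-incubated 6 hr, compound 16 hr, 37C/5% CO2; LiveBLAzer B/G FRET substrate 2 h RT; fluorescence intensity read.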
Chain of Estrogen receptor beta (Homo sapiens) (Q92731 whole entry, looked up): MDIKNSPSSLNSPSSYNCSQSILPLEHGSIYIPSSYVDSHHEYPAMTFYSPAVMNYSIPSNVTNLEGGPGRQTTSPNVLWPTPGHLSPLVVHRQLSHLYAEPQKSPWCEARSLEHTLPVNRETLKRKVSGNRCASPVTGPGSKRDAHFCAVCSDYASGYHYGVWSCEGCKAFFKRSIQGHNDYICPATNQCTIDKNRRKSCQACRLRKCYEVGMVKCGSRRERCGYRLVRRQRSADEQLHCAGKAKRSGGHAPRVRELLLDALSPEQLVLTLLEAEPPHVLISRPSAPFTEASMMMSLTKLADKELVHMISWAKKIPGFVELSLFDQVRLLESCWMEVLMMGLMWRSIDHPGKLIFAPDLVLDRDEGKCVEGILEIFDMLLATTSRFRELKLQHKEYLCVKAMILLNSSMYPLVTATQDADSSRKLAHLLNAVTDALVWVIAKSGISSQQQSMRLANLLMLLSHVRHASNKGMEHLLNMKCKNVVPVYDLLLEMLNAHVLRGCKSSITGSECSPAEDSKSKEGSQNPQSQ

The target is the same in assay [4]. As to the kind of experiment: qHTS assay to identify small molecule antagonists of the estrogen receptor beta (ER-beta) signaling pathway (AID 1259378; active = well fitted inhibition curve with a large enough effect in the signal ratio in the repeat runs, not every such curve was filed as active; the % refers to the signal ratio). The gist of the method: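 Antagonist mode: compounds added to beta-lactamase reporter HEK293T ER-beta-UAS cells stimulated with E2 (1nM final), 16 hr at 37C. LiveBLAzer B/G FRET substrate, 2 hours room temperature, fluorescence read-out.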

Assay [5] is described as follows: qHTS assay to identify small molecule agonists of the androgen receptor (AR) signaling pathway in the presence of an antagonist - cell viability counter screen (AID 1259379; active = well fitted curve in the direction sought with a large enough effect in the repeat runs; an effect the other way counts as inactive or inconclusive;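 also: MDA-kb2 human breast cancer cells carrying an MMTV luciferase reporter; series mostly up to about 92 µM; nearly all actives have a fitted effect of over 25% in size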). The gist of the method:
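Counter screen for cell viability run in parallel with the AR agonist-mode luciferase assay. MDA-kb2 cells were co-treated with nilutamide (3.0uM final) and compounds, then incubated 16 hr at 37C, and CellTiter-Fluor fluorescence was measured.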

The nature of assay [6]: qHTS assay to identify small molecule agonists of the estrogen receptor beta (ER-beta) signaling pathway - cell viability counter screen (AID 1259380; active = well fitted curve in the direction sought with a large enough effect in the repeat runs; an effect the other way counts as inactive or inconclusive; also: nearly all actives have a fitted effect of over 30% in size). The gist of the method:
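In this qHTS counter screen, HEK293T cells carrying an ER-beta/UAS beta-lactamase reporter, grown in 2% charcoal-stripped FBS, received compound for 16 hr; ATP-based CellTiter-Glo luminescence was then read after 30 min at room temperature.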

The nature of assay [7]: qHTS assay to identify small molecule antagonists of the estrogen receptor beta (ER-beta) signaling pathway - cell viability counter screen (AID 1259382; active = well fitted curve in the direction sought with a large enough effect in the repeat runs; an effect the other way counts as inactive or inconclusive;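 also: HEK293T cells carrying ER-beta-UAS-bla reporter stimulated with estradiol; series mostly up to about 92 µM; nearly all actives have a fitted effect of over 55% in size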). The essentials:
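HEK293T ER-beta-UAS-bla, 2% charcoal-stripped FBS; compounds + 1nM E2 16 hr 37C; CellTiter-Glo luminescence, 30 min RT.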

The target of assay [8] is Estrogen receptor (Homo sapiens) (UniProt P03372). Description: qHTS assay to identify small molecule agonists of the estrogen receptor alpha (ER-alpha) signaling pathway in the presence of an antagonist (AID 1259383). Also: top concentration of the series differs between compounds; nearly all actives have a fitted effect of over 15% in size. The gist of the method: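 ER-alpha agonism measured under antagonist challenge: 10.0nM ICI-182,780 (final) plus compound, 15 concentrations, 22hr, VM7Luc4E2 ERE-luciferase cells. Read by luminescence.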
Chain of Estrogen receptor (Homo sapiens) (P03372 whole entry, looked up): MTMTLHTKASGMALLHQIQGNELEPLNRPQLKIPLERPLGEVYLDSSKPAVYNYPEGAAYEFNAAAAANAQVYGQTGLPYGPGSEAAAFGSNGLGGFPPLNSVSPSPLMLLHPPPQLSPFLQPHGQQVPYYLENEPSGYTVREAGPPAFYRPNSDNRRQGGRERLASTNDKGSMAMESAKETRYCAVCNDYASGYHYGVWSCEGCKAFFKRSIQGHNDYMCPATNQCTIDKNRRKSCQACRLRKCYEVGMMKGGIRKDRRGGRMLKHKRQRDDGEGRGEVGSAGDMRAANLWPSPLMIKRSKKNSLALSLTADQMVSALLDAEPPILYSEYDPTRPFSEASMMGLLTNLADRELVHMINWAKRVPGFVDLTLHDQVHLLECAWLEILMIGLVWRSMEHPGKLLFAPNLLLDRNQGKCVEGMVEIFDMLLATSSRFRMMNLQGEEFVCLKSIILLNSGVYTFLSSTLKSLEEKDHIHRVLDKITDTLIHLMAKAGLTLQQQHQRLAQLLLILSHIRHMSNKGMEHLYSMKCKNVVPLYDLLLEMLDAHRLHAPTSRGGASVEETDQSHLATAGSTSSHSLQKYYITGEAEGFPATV

A short description of assay [9]: qHTS assay to identify small molecule agonists or antagonists of the thyroid stimulating hormone receptor (TSHR) signaling pathway - wild type cell line counter screen (AID 1259384). The gist of the method:
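Counter screen in untransfected Hek293: compounds (15-point titration, triplicate) plus phosphodiesterase inhibitor Ro20-1724 added after 18 h plating; 30 min RT. Intracellular cAMP via competitive d2/cryptate immunoassay, 1 h incubation.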

In assay [10] the target is Androgen receptor (Homo sapiens) (UniProt P10275). As to the kind of experiment: qHTS assay to identify small molecule agonists of the androgen receptor (AR) signaling pathway in the presence of an antagonist (AID 1259381). Also: nearly all actives have a fitted effect of over 15% in size. The gist of the method:
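AR antagonist background: nilutamide 3.0uM final. Cell line: MDA-kb2, MMTV-driven luciferase, responsive to both AR and GR. Exposure 16hr, 37C, no CO2; ONE-Glo luminescence.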

This passage reports Potency results from PubChem BioAssay (Tox21).

Results filed as inconclusive are left out. The source made the active and inactive calls. Unless noted, calls follow the shape of the full dose curve.

Chain of Androgen receptor (Homo sapiens) (P10275 whole entry, looked up): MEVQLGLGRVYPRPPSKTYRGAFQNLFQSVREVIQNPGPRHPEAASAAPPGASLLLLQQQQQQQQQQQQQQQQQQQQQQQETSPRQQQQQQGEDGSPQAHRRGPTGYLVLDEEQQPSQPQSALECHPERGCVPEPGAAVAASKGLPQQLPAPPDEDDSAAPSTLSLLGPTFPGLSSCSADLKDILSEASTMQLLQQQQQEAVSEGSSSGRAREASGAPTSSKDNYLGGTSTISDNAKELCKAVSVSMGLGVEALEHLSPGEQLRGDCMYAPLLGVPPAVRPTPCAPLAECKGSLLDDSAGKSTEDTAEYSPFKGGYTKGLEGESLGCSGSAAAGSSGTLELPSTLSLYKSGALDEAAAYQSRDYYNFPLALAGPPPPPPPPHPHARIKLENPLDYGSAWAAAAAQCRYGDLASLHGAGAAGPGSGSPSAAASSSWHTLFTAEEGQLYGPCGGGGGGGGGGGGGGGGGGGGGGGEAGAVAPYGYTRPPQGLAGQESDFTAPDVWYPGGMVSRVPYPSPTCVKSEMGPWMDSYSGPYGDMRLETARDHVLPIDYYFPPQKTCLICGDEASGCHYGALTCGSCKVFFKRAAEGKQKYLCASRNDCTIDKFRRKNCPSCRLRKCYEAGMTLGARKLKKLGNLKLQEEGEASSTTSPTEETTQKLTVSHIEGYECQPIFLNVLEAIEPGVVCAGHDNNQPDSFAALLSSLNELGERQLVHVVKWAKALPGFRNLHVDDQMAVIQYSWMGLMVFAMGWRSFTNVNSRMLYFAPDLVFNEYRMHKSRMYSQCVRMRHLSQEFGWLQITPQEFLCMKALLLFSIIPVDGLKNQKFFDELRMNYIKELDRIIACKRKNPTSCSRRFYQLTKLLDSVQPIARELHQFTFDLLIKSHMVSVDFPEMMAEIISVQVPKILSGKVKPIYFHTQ

Regarding `CC1CCCO1` (centres undefined), the Potency entry in assay [1], in assay [2], in [3], in [4], in assay [5] and in assay [6] was “inactive” throughout. Further, the Potency result in assay [7] is “inactive”.

As to `ClC1=C(Cl)C1(Cl)Cl`, the Potency entry in assay [1], in assay [2], in [3], in assay [4], in assay [5] and in assay [6] was “inactive” each time. For the same compound, the Potency result in assay [7], in [8] and in assay [9] was “inactive” throughout.

As for `Cc1ccc(S(=O)(=O)NC(=O)NC2CCCCC2)cc1`, the Potency entry in [1], in assay [2], in assay [3], in assay [4], in assay [5] and in [6] was “inactive” each time. Moreover, the Potency result in [7], in assay [8] and in assay [9] was “inactive” in each case.

Take `CC1=CC[C@@]23C[C@@H]1C(C)(C)[C@@H]2CC[C@H]3C`: the Potency result in assay [1], in assay [2], in [3], in [4], in assay [5] and in assay [6] was “inactive” each time. Also, the Potency result in [7] and in [9] was “inactive” each time.

For `CCOc1ncc(F)c(=O)[nH]1`, the Potency entry in [1], in assay [2], in assay [3], in [4], in assay [5] and in assay [6] was “inactive” throughout. Besides, the Potency result in assay [7], in [8] and in assay [9] was “inactive” throughout.

As for `CC(C)(O)c1coc(S(=O)(=O)NC(=O)Nc2c3c(cc4c2CCC4)CCC3)c1`, the Potency entry in [1], in assay [3], in assay [4], in assay [5], in [6] and in assay [7] was “inactive” each time. The Potency entry in [9] was “inactive”. In assay [2], the Potency is 54.5 µM (active).

Take `C[C@H](CS)C(=O)N1CCC[C@H]1C(=O)O`: the Potency entry in [1], in [2], in [3], in [4], in assay [5] and in assay [6] was “inactive” in each case. Besides, the Potency result in [10], in [7] and in assay [9] was “inactive” each time.

Take `CSCC[C@H](NC(=O)[C@H](Cc1c[nH]c2ccccc12)NC(=O)CCNC(=O)OC(C)(C)C)C(=O)N[C@@H](CC(=O)O)C(=O)N[C@@H](Cc1ccccc1)C(N)=O`: the Potency entry in assay [1], in [2], in assay [3], in assay [4], in assay [5] and in assay [6] was “inactive” each time. For the same compound, the Potency result in assay [7], in assay [8] and in assay [9] was “inactive” each time.

With `Oc1cccc2[nH]ccc12`, the Potency result in assay [1], in assay [2], in assay [3], in [4], in [5] and in assay [6] was “inactive” throughout. In addition, the Potency entry in [10], in assay [7], in [8] and in [9] was “inactive” each time.

Take `CC12CC3CC(C)(C1)CC(N)(C3)C2`: the Potency entry in [1], in [3], in [4], in [5], in assay [6] and in [7] was “inactive” in each case. Besides, the Potency entry in [8] and in [9] was “inactive” each time. For the same compound, the Potency in [2] was 16.8 µM (active).

Consider `C/C(C=O)=C\c1ccccc1`, for which the Potency entry in [1], in assay [2], in assay [3], in assay [4], in [5] and in [6] was “inactive” in each case. Moreover, the Potency entry in [7], in [8] and in [9] was “inactive” in each case.

With `COC1CCC=CO1` (centres undefined), the Potency result in assay [1], in assay [2], in assay [3], in assay [4], in [5] and in [6] was “inactive” in each case. Further, the Potency result in assay [7], in [8] and in [9] was “inactive” throughout.

For the compound `CC1CCc2nccnc21` (centres undefined), the Potency result in [1], in assay [2], in assay [3], in [4], in assay [5] and in assay [6] was “inactive” each time. Moreover, the Potency entry in assay [7] and in assay [8] was “inactive” in each case.

As to `CCc1ccc(C)cc1`, the Potency entry in [1], in assay [2], in assay [3], in [4], in [5] and in assay [6] was “inactive” in each case. Moreover, the Potency result in [10] and in assay [7] was “inactive” each time.

`CC(C)COC(=O)COc1cc(Cl)c(Cl)cc1Cl`: the Potency result in [1], in assay [2], in assay [3], in assay [4], in assay [5] and in assay [6] was “inactive” each time. For the same compound, the Potency entry in assay [7], in assay [8] and in [9] was “inactive” in each case.

Regarding `[Cl][Nd]([Cl])[Cl]`, the Potency result in [1], in assay [2], in assay [3], in assay [4], in assay [5] and in [6] was “inactive” throughout. The Potency result in assay [7], in assay [8] and in [9] was “inactive” throughout.

In the case of `CCCCCCCCCCCCCCCCCC(=O)OCC(CC)CCCC` (centres undefined), the Potency entry in [1], in [2], in assay [3], in assay [4], in assay [5] and in [6] was “inactive” throughout. For the same compound, the Potency entry in assay [7] and in assay [9] was “inactive” throughout.

As to `O=C(Nc1ccc(C(=O)O)c(O)c1)c1ccccc1`, the Potency result in assay [1], in assay [2], in assay [3], in assay [4], in assay [5] and in assay [6] was “inactive” each time. Moreover, the Potency result in assay [7], in assay [8] and in assay [9] was “inactive” in each case.

With `NC(=O)CCCCC(N)=O`, the Potency result in assay [1], in [2], in assay [3], in [4], in assay [5] and in [6] was “inactive” in each case. Also, the Potency entry in [7], in assay [8] and in assay [9] was “inactive” each time.

On to `O=C(C(=O)c1ccco1)c1ccco1`, for which the Potency entry in [1], in assay [2], in assay [3], in assay [4], in assay [5] and in [6] was “inactive” in each case. For the same compound, the Potency result in assay [7] and in assay [8] was “inactive” each time.

`COc1ccc(C2C(=O)c3ccccc3C2=O)cc1`: the Potency result in assay [1], in [2], in [3], in assay [4], in [5] and in assay [6] was “inactive” throughout. For the same compound, the Potency entry in assay [7] and in assay [8] was “inactive” throughout.

Take `CC(C)(O)CCc1ccccc1`: the Potency entry in assay [1], in [2], in [3], in assay [4], in assay [5] and in [6] was “inactive” in each case. In addition, the Potency entry in [7], in [8] and in [9] was “inactive” each time.

In the case of `C=C(C)c1ccccc1`, the Potency entry in [1], in assay [2], in [3], in [4], in [5] and in [6] was “inactive” in each case. For the same compound, the Potency entry in assay [7] and in assay [9] was “inactive” in each case.

For `Cc1cc(CCC(=O)OCCOCCOCCOC(=O)CCc2cc(C)c(O)c(C(C)(C)C)c2)cc(C(C)(C)C)c1O`, the Potency result in [1], in [2], in assay [3], in [4], in [5] and in assay [6] was “inactive” throughout. Moreover, the Potency result in assay [7] and in [9] was “inactive” in each case.

Turning to `CC1CCCC(=O)C1=O` (centres undefined), the Potency entry in assay [1], in [2], in assay [3], in [4], in [5] and in assay [10] was “inactive” throughout. The Potency result in assay [7] and in assay [8] was “inactive” throughout.
